# Assay results published in PubChem BioAssay (NCI).
# This is part of a sample that, as a whole, favours compounds with a hit. Of some 83,000 tested, about 20% had one in any assay.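 Assay: single dose, 48 h. Readout: percent growth (0 = no net growth; negative = cell death). Active: <10.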 A number with no mark means an inactive call. Activity calls are given as the source filed them.
# Assays:
# Assay in all cases: NCI-60 one-dose screen, 48 h (100 = growth as untreated, 0 = no growth, -100 = all killed)
# Conditions in all cases: 10 µM unless noted
# [1] = tested on: NCI-H23 lung
# [2] = tested on: NCI-H226 lung
# [3] = tested on: NCI-H322M lung
# [4] = tested on: HOP-62 NSCLC
# [5] = tested on: NCI-H460 lung
# [6] = tested on: HOP-92 NSCLC
# [7] = tested on: NCI-H522 lung
# [8] = tested on: A549/ATCC NSCLC
# [9] = tested on: 786-0 renal
# [10] = tested on: COLO 205 colon
# [11] = tested on: DU-145 prostate
# [12] = tested on: K-562 leukemia
# [13] = tested on: MALME-3M melanoma
# [14] = tested on: MDA-MB-231 breast
# [15] = tested on: RXF 393 renal
# [16] = tested on: SF-268 CNS
# [17] = tested on: SF-295 CNS
# [18] = tested on: SF-539 CNS
# [19] = tested on: UACC-257 melanoma
# [20] = tested on: M14 melanoma
Structure (SMILES),growth [1],growth [2],growth [3],growth [4],growth [5],growth [6],growth [7],growth [8],growth [9],growth [10],growth [11],growth [12],growth [13],growth [14],growth [15],growth [16],growth [17],growth [18],growth [19],growth [20]
Cc1ccc(C2CC(c3ccc(NC(=O)Nc4ccccc4)cc3)=NN2c2ccc(S(C)(=O)=O)cc2)cc1 (stereo not given),-69.1% (active),-39.2% (active),6.06% (active),-39.8% (active),-5.89% (active),-50.4% (active),-23.7% (active),4.89% (active),-31.6% (active),-43.4% (active),3.25% (active),13.1%,-25.1% (active),-70.1% (active),-78.9% (active),9.34% (active),-20.3% (active),-97% (active),34.3%,-44.8% (active)
O=C(N/N=C/c1ccc(-c2cccc([N+](=O)[O-])c2)s1)c1[nH]c2ccc(Br)cc2c1-c1ccccc1,81.3%,94.8%,99.2%,64.4%,84.6%,94.4%,66.5%,91.4%,92.6%,97.7%,106%,92.7%,86.1%,74.6%,90.8%,92.7%,103%,96.6%,85.6%,75.2%
Cc1ccc(C(=O)Nc2cc(-n3ccnc3)cc(C(F)(F)F)c2)cc1-n1cc(-c2cnc3cccnn23)nn1,82%,89.9%,113%,107%,97%,78.8%,102%,101%,103%,42.2%,111%,9.87% (active),-7.64% (active),31.5%,94.8%,120%,107%,84.7%,47.8%,25.4%
COc1ccccc1NC(=O)N/N=C/c1c[nH]c2ccccc12,0.507% (active),19%,49.4%,47.6%,14.1%,47.7%,-37.1% (active),30.5%,14.9%,4.3% (active),17.6%,15.4%,54.6%,52.3%,-38.7% (active),30.9%,-14.5% (active),-11.4% (active),54.6%,14.8%
C/C(=N/O)c1ccc(NC(=O)CSc2nnc(-c3ccc4nc(-c5ccc(Cl)cc5)[nH]c4c3)o2)cc1,-18.9% (active),110%,55.8%,20.2%,12.2%,88.7%,-16.3% (active),31.8%,-59.9% (active),122%,44.3%,19.4%,-4.58% (active),36%,-40.6% (active),70.8%,97.6%,43%,97.4%,22.2%
COc1ccc2c(c1)C(Sc1ccc(F)cc1)c1c(nc(N)c(C#N)c1N)O2 (stereo not given),90.7%,90.9%,94.4%,111%,95.7%,116%,78.9%,96.2%,80.7%,104%,99.5%,63.5%,88.3%,80.1%,69.2%,85%,92.8%,90.5%,104%,84.9%
COc1ccc2[nH]c(=O)cc(-n3ncc(C(=O)/C=C/c4cc(OC)c(OC)c(OC)c4)c3C)c2c1,-45.1% (active),-21.7% (active),5.89% (active),0.688% (active),-30.4% (active),44.2%,-81.1% (active),8.31% (active),-15% (active),-92.5% (active),-2.23% (active),1.01% (active),-25.7% (active),1.48% (active),-74.8% (active),8.19% (active),11.3%,-59.8% (active),-6.58% (active),-48.3% (active)
Nc1cc(-c2c[nH]c3ccc(Cl)cc23)nc2cc(-c3c[nH]c4ccccc34)nn12,-56% (active),35.5%,5.87% (active),-48% (active),-65.9% (active),-22.8% (active),-75% (active),-8.14% (active),-52.1% (active),-86% (active),8.69% (active),6.27% (active),-68.2% (active),-79.2% (active),-21.5% (active),9.75% (active),-79.4% (active),-81.5% (active),-73.2% (active),-25.8% (active)
Cc1ccc(C(C(=O)NC2CCCCC2)N(Cc2ccccc2Cl)C(=O)c2ccc(CN3CCOCC3)o2)o1 (stereo not given),93.8%,101%,105%,107%,99.9%,91.3%,78.7%,98.5%,82.8%,121%,101%,81.6%,109%,85.5%,93.4%,83.5%,91.8%,99.4%,103%,98.6%
O=C(NNC(=S)NCCc1ccccc1)c1ccc(OCc2nc3ccc(Cl)cc3[nH]2)cc1,66.3%,97.7%,88.8%,97.4%,82.3%,144%,78.7%,73.8%,79.1%,131%,79.4%,29.6%,65.5%,95.5%,93%,70.4%,61.4%,84.3%,79.9%,93.9%
CCCCCCCOc1ccc(S(=O)(=O)Nc2ccc(C)c(F)c2C(=O)O)cc1,93.2%,88%,100%,98%,102%,8.57% (active),84.3%,103%,95%,122%,104%,88.4%,91.3%,96%,114%,101%,89.3%,102%,102%,96.4%
Nc1cc(-c2c[nH]c3ccc(F)cc23)nc2cc(-c3c[nH]c4ccccc34)nn12,-12.7% (active),52.9%,30.2%,1.04% (active),3.08% (active),-9.18% (active),-49.9% (active),9.83% (active),-81% (active),-88.8% (active),26.9%,5.2% (active),-28% (active),-65.5% (active),36.5%,35.4%,-66% (active),-74.8% (active),-63.3% (active),-23.1% (active)
CN(C)c1ccc(/C=C/c2n(Cc3ccc4ccccc4c3)c3ccccc3[n+]2Cc2ccc3ccccc3c2)cc1,-91.4% (active),-65.2% (active),-90% (active),-63.3% (active),-75.9% (active),-67.2% (active),-69.1% (active),-53.4% (active),-72% (active),-41.7% (active),-43.3% (active),2.08% (active),-68% (active),-80.3% (active),-74.4% (active),-59.1% (active),-98.9% (active),-95.3% (active),-74.3% (active),-69.2% (active)
CN(C)c1nc(NCCNS(=O)(=O)c2ccc(C3=Nc4c(N)nc(N)nc4NC(c4ccc(Cl)cc4)C3)cc2)nc(N2CCOCC2)n1 (stereo not given),69.2%,58.6%,69.3%,57.1%,59.1%,-10.8% (active),65.3%,63.4%,40.7%,66.5%,67.1%,15.7%,62.4%,12%,2.28% (active),53.4%,38.5%,43%,75.7%,45.5%
C=CC(=O)Nc1ccc(C(=O)/C=C/c2ccc(N(C)C)cc2)c(O)c1,4.7% (active),28.6%,41.1%,10.1%,0.849% (active),45.8%,-67.5% (active),12.8%,-1.73% (active),-59.6% (active),7.83% (active),12%,3.17% (active),26.9%,-63.8% (active),21.5%,13.1%,-21.8% (active),0.649% (active),-5.06% (active)
